Assay results taken from PubChem BioAssay (NCATS).
Records with an inconclusive call do not appear. Active and inactive are the calls of the source. Unless noted, the call rests on the fitted dose curve; in most records, active means well fitted curve in the direction sought with a large enough effect; inconclusive means small, poorly fitted or top-dose-only effect, or another doubt; inactive means no such curve, though single readings can be large; an effect the other way counts as inactive or inconclusive. Residues, ends and D or L forms follow the SMILES beside them. *: point of attachment. Cbz = O=C(OCc1ccccc1)*

Key:
[1] = Cytometric Cell-Based qHTS for Inhibitors of the mTORC1 Signaling Pathway in MEF (Tsc2-/-, p53-/-) Cells (AID 2660);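 further: Tsc2 and p53 null MEFs carrying empty vector with compound for 24 h; percent of cells above a phospho-rpS6 to PI ratio cutoff in each well; series mostly up to about 38 µM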
Procedure, shortened: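 Percent of cells positive for normalized phospho-S6 staining is reported, with the cutoff set from rapamycin (7.5 nM) versus DMSO wells. Tsc2-/-, p53-/- MEFs received compound for 24 hrs.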

[2] = High Content Imaging Cell-Based qHTS for Inhibitors of the mTORC1 Signaling Pathway in MEF (Tsc2-/-, p53-/-) Cells (AID 2666);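 further: percent of cells scored positive for phospho-rpS6 Ser235/236 immunostaining by imaging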
Procedure, shortened: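 Cells were plated, dosed with compound after 24 hrs, and incubated another 24 hrs at 37 degree Celsius. Fixed cells were immunostained for phospho-rpS6 Ser235/236 and counterstained, and the normalized signal was scored as % active cells against rapamycin and DMSO controls.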

[3] = High Content Imaging Cell-Based qHTS for Inhibitors of the mTORC1 Signaling Pathway in MEF Cells (AID 2667);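 further: Tsc2-/- p53-/- MEFs stably re-expressing wild-type Tsc2 exposed 24 h; series mostly up to about 38 µM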
Procedure, shortened: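 Immunofluorescence for rpS6 phosphorylation in MEFs of Tsc2-/-, p53-/- background rescued with WT Tsc2. Compound exposure lasted 24 hrs. Inhibition was scored against rapamycin-treated control wells.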

[4] = Cytometry Cell-Based qHTS for Inhibitors of the mTORC1 Signaling Pathway in MEF cells (AID 2668);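 further: Tsc2-/- p53-/- mouse embryonic fibroblasts stably re-expressing wild-type Tsc2; percent cells positive for phospho-rpS6 Ser235/236 relative to propidium iodide stain; series mostly up to about 38 µM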
Procedure, shortened: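 MEFs (Tsc2-/-, p53-/- stably expressing WT Tsc2) treated 24 h at 37 degree Celsius, fixed, stained with Alexa-488 anti-phospho-rpS6 Ser235/236 and propidium iodide; Acumen laser scanning. Reported as % positive cells, phospho-S6 normalized to PI.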

[5] = Validation screen for small molecules that induce DNA re-replication in MCF 10A normal breast cells (AID 463097); further: nearly all actives have a fitted effect of over 60% in size
Procedure, shortened: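 MCF 10A cells exposed to compound 48 hr at 37 C, 5% CO2, then Hoechst-stained 40 min. Laser-scanning imaging of nuclear DNA content (405 nm ex, 500-530 nm em); re-replication scored as rise in nuclei with elevated fluorescence intensity.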

[6] = biological target: DNA polymerase III PolC-type (Bacillus subtilis (strain 168)) (UniProt P13267); experiment: qHTS Validation Assay for the Inhibitors of DNA Replication in Gram-Positive Bacteria (AID 485295);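 further: PicoGreen fluorescence of double-stranded DNA made on primed circular M13 template; series mostly up to about 57 µM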
Procedure, shortened: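 Reconstituted B. subtilis Pol III holoenzyme (PolC, beta clamp, SSB, primase) preincubated with compound, then M13Gori single-stranded circular template with dNTPs/NTPs added; room temperature reaction. Stopped with EDTA/PicoGreen; dsDNA fluorescence read, EDTA as full-inhibition control.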

[7] = biological target: Tumor susceptibility gene 101 protein (Homo sapiens) (UniProt Q99816); experiment: qHTS Validation Assay for Iinhibitors of HIV-1 Budding by Blocking the Interaction of PTAP/TSG101 (AID 485342; calls by dose curve)
Procedure, shortened: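 Tsg101 binding domain (10 uM) with FITC-labeled PTAP peptide (50 nM) in HEPES pH 7.5 buffer, 20 min at r.t. with compounds. Binding measured by fluorescence polarization.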

[8] = qHTS Validation Assay to Find Inhibitors of Chronic Active B-Cell Receptor Signaling (AID 485345; active means well fitted curve in the direction sought with a large enough effect in the main read-out, with a control signal flat, not every such curve was filed as active)
Procedure, shortened: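 Read-out: ratio of filter-corrected green (IkappaBalpha fusion) to red (native) luciferase signal in doxycycline-induced TMD8 cells after 4 h at 37C. Titration spanned 46 uM–3 nM; Data were normalised to basal cells and 10 uM MG-132 wells.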

[9] = biological target: Ubiquitin carboxyl-terminal hydrolase 2 (Homo sapiens) (UniProt O75604); experiment: qHTS Validation Assay for Inhibitors of Ubiquitin-specific Protease USP2a Using CHOP2 as the Reporter (AID 463106)
Procedure, shortened: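 10nM USP2 core + cpd, 30min RT; add 25nM Ub-CHOP2/25nM substrate; 60min RT; FI 485/531nm. Buffer Tris pH 8.0, CaCl2, BME, CHAPS. Norm. to NEM = 100% inhibition; time-zero read flags fluorescent artifacts.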

Measured: Potency

DNA polymerase III PolC-type (Bacillus subtilis (strain 168)), sequence (P13267 whole entry, looked up): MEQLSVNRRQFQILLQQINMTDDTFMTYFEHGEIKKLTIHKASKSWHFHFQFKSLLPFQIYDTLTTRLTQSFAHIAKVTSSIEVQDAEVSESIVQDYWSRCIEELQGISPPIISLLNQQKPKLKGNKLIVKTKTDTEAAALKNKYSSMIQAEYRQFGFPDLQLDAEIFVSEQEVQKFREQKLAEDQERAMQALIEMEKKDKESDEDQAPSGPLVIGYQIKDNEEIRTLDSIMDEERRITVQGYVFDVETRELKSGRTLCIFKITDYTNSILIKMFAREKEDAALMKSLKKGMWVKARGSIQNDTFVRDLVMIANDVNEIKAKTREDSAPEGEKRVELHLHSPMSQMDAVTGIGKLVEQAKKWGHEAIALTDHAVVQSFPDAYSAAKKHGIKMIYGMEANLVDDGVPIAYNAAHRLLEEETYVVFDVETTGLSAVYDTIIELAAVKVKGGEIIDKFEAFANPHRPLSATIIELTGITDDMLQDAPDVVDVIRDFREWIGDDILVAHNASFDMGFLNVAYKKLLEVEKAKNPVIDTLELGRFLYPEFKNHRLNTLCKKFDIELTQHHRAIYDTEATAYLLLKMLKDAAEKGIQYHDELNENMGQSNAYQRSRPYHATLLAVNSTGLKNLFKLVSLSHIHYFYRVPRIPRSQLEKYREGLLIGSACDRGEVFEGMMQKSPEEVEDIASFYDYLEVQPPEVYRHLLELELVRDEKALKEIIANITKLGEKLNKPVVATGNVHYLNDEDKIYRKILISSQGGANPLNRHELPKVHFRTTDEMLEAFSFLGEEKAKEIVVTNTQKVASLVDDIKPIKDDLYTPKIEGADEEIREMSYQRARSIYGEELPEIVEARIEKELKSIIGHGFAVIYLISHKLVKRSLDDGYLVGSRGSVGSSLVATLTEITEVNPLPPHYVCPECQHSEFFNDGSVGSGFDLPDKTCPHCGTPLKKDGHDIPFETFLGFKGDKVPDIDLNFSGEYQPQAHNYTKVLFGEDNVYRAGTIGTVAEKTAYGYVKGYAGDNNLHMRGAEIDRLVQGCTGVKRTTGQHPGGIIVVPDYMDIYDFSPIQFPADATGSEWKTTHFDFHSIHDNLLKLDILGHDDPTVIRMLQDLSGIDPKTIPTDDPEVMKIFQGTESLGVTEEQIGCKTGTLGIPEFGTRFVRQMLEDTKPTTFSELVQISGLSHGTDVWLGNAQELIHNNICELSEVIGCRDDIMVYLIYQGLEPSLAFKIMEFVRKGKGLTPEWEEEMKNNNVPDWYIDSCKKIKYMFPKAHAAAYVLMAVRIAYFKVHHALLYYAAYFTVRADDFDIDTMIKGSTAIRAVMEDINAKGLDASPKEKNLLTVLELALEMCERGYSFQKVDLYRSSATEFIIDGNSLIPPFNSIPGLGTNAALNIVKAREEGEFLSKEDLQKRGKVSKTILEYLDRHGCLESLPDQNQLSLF
Ubiquitin carboxyl-terminal hydrolase 2 (Homo sapiens), sequence (O75604 whole entry, looked up): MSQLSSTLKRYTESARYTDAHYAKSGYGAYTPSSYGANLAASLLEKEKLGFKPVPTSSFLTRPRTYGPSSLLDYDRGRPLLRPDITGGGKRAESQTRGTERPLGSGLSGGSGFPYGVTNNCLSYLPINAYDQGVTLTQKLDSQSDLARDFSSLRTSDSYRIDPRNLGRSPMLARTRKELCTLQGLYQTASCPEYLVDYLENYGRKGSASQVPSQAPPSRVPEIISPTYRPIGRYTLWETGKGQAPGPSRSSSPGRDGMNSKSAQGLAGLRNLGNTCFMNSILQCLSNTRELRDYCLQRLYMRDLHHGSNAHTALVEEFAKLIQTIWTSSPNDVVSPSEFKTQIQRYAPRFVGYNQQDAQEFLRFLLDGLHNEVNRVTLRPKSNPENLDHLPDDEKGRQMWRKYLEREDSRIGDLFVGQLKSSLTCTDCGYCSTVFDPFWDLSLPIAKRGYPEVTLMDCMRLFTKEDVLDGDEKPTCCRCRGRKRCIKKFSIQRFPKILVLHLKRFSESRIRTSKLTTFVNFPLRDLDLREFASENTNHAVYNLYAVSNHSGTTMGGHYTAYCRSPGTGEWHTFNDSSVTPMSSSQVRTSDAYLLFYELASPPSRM
Tumor susceptibility gene 101 protein (Homo sapiens), sequence (Q99816 whole entry, looked up, the tested form may be a part): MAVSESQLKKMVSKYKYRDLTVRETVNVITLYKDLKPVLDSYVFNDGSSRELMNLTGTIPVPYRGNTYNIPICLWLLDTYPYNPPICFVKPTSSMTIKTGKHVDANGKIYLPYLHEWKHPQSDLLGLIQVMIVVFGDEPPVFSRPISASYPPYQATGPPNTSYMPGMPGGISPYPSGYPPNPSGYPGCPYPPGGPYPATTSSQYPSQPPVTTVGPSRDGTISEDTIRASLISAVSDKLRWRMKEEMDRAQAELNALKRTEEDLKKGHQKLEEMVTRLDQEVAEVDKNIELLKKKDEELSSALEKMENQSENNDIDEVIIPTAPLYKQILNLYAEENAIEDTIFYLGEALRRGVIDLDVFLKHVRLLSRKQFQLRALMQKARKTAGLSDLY

Nc1ccc(N2C(=O)c3ccccc3C2=O)c(Cl)c1
not listed: [9]
inactive: all other assays above

COCc1nc2c([nH]1)c(=O)n(C)c(=O)n2CC(C)C
not listed: [9]
inactive: all other assays above

CC(N)=NCCCC[C@@H](N)C(=O)O
not listed: [6]
inactive: all other assays above

NCCCCN
not listed: [6] | [7] | [9]
inactive: all other assays above

Cc1cccc(C)c1OCC(N)C(C)C (stereo not drawn)
not listed: [5]
inactive: all other assays above

Nc1nc2c(cnn2CCc2ccccc2)c2nc(-c3ccco3)nn12
not listed: [5] | [8]
inactive: all other assays above

CC(C)[C@H](NC(=O)OCc1ccccc1)C(=O)N[C@H](C=O)Cc1ccccc1 (Cbz-Val-Phe-aldehyde)
not listed: [5]
inactive: all other assays above

CCCCOc1cc(CC2CNC(=O)N2)ccc1OC (stereo not drawn)
not listed: [5] | [8]
inactive: all other assays above

CN(CC[C@@H](Oc1ccc(C(F)(F)F)cc1)c1ccccc1)CC(=O)O
not listed: [5]
inactive: all other assays above
